Rows were chosen to be rich in hits. Some 7.1% of all compounds tested hit in one or more screens of this group.
ELG1 genotoxic: inducers of genotoxicity in HEK293T ELG1-luciferase cells; HEK293T ELG1-luciferase reporter, luminescence, 16 h; Potency, µM (highest dose often 46 µM), actives largely listed as activators; 330,000 tested, 1.3% active; further: nearly all actives have a fitted effect of over 60% in size
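Screening used a luciferase reporter fused to human ELG1 in HEK293T cells. Luminescence was read on a CCD plate imager after 16 hr exposure and 30 min ONE-Glo incubation.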
p53 reactivation: mutant p53 re-activation in reporter cells; AID 504706; 320,000 tested, 0.063% active; H1299 p53-A138V BP100-luciferase reporter, luminescence, 24 h; Potency, µM (titrated, usually from 92.2 µM), hits mostly activators; further: nearly all actives have a fitted effect of over 45% in size
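p53-null H1299 cells stably carrying temperature-sensitive p53-A138V and a BP100-luciferase reporter were pinned with compounds (4-point, 1:5 series) and held 24 hrs at 37 deg C. Luminescence was read 10 min after detection reagent.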
SW480 rerep: DNA re-replication induction in SW480 cells. SW480 DNA re-replication, Hoechst DNA content imaging, 48 h. Potency, µM (titrated, usually from 46.1 µM), most hits filed as activators. 340,000 tested, 1.8% active; further: nearly all actives have a fitted effect of over 55% in size
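DNA re-replication was detected as more nuclei of elevated Hoechst intensity after 48 hr exposure to compound (23 nL pinned per well of 250 cells).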
ELG1 repair inh: inhibitors of ELG1-dependent DNA repair in HEK293T cells. HEK293T ELG1-luciferase reporter, luminescence, 16 h; DNA damage induced by 5-fluorouridine. Potency, µM (titrated, usually from 46.1 µM), usual class: inhibitors. 330,000 tested, 2.3% active. AID 504467; further: nearly all actives have a fitted effect of over 55% in size
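Cells (2,000 per well) received 5-fluorouridine plus test compound or DMSO and were incubated 16 hr at 37 °C, 5% CO2. Luciferase activity was read by luminescence 30 min after ONE-Glo addition; signal suppression marked inhibition of damage-induced ELG1 function.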
MCF10A rereplic: induces DNA re-replication in MCF 10a normal breast cells | 350,000 tested, 2.9% active | Potency, µM (titrated, usually from 46.1 µM), usual class: activators | MCF 10A DNA re-replication, Hoechst nuclear intensity, 48 h | AID 624296; further: nearly all actives have a fitted effect of over 50% in size
A-T KAP1 phos: potential ataxia-telangiectasia treatment. F2112 A-T fibroblasts, KAP-1 phosphorylation AlphaLISA; neocarzinostatin DNA damage 30 min before lysis. Potency, µM (top dose mostly 57.5 µM), most hits filed as activators. 320,000 tested, 0.19% active. AID 485349; further: nearly all actives have a fitted effect of over 45% in size
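ATM-like activity read as KAP-1 phosphorylation via AlphaLISA donor/acceptor antibody pairs after lysis and 6 hr at 25C. Cells were ATM-null patient fibroblasts (F2112, hTERT), dosed 60 min, then exposed to the DSB inducer NCS for 30 min.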
Large screens that a line does not name were inactive. The call rests on the fitted dose curve; in most records, active means well fitted curve in the direction sought with a large enough effect; inconclusive means small, poorly fitted or top-dose-only effect, or another doubt; inactive means no such curve, though single readings can be large; an effect the other way counts as inactive or inconclusive.

COc1ccc(OC)c(N=c2ssnc2Cl)c1	SW480 rerep inconclusive, MCF10A rereplic inconclusive
COc1ccccc1N1CCN(C(=O)Nc2ccc([N+](=O)[O-])cc2)CC1	ELG1 repair inh 15µM
N/C(=N\OC(=O)c1cc([N+](=O)[O-])ccc1Cl)c1cccnc1	ELG1 genotoxic inconclusive, p53 reactivation inconclusive, SW480 rerep inconclusive, MCF10A rereplic 18.4µM
O=C1NC(=S)SC1=Cc1ccccc1Cl	MCF10A rereplic 6.51µM (no result: ELG1 genotoxic, p53 reactivation, ELG1 repair inh, A-T KAP1 phos)
CCN1CCN(C(=O)/C=C/c2ccc(C)o2)CC1	ELG1 repair inh inconclusive
CCOC(=O)C1CCCN(c2ncnc3c2cnn3-c2ccc(OC)cc2)C1 (stereo unspecified)	ELG1 genotoxic 5.2µM, p53 reactivation inconclusive, ELG1 repair inh inconclusive
CC(=O)c1cccc(NC(=O)Nc2ccc(C(=O)N3CCOCC3)cc2)c1	ELG1 repair inh 10.3µM
COCCN(C(=O)COC(=O)CSc1ccccc1)c1c(N)n(Cc2ccccc2)c(=O)[nH]c1=O	none
COc1ccc(Cl)cc1NC(=O)CN(C)C(=O)CN1C(=O)NC(C)(c2ccc3ccccc3c2)C1=O (stereo unspecified)	MCF10A rereplic inconclusive (no result: ELG1 genotoxic, p53 reactivation, ELG1 repair inh, A-T KAP1 phos)
O=S1(=O)CCN(Cc2csc(-c3cccs3)n2)CC1	ELG1 genotoxic inconclusive, ELG1 repair inh inconclusive
COc1cccc(N2CCN(C(=O)c3[nH]c(C)c(C(C)=O)c3C)CC2)c1	SW480 rerep 7.1µM, MCF10A rereplic inconclusive
C/C(=N\Nc1nc(C)cc(C)n1)c1ccc(C)o1	none
CC(C)(C)Cc1nnc(NC(=O)CSc2ccccc2)s1	SW480 rerep inconclusive, ELG1 repair inh inconclusive (no result: p53 reactivation)
CCn1c(N2CCN(C(=S)NCC(C)C)CC2)nc2ccccc21	ELG1 repair inh inconclusive, MCF10A rereplic 18.4µM
COC(=O)c1cc(S(=O)(=O)NCC2CCN(CCc3cccs3)CC2)cn1C	A-T KAP1 phos inconclusive
O=C(N/N=C/c1ccncc1)c1ccccc1OCc1ccc(Br)cc1	SW480 rerep inconclusive, ELG1 repair inh 7.3µM, MCF10A rereplic inconclusive
O=C(CSc1nnc(-c2ccncc2)n1Cc1ccco1)N1c2ccccc2Sc2ccc(Cl)cc21	ELG1 repair inh 23µM
COc1ccc(S(=O)(=O)N(C)c2ccc(C(=O)Nc3cccnc3)cc2)cc1	ELG1 repair inh 23.1µM
COc1ccc(C(CNS(=O)(=O)c2cccc(F)c2)N2CCCC2)cc1 (stereo unspecified)	none
COc1ccc2[nH]c(CN3CCN(CC=C(C)C)C(CCO)C3)c(C)c2c1 (stereo unspecified)	MCF10A rereplic 16.4µM
CCCn1c(N)c(C(=O)COC(=O)/C=C/c2ccc(OC(F)F)c(OC)c2)c(=O)[nH]c1=O	SW480 rerep inconclusive, ELG1 repair inh inconclusive
COc1ccc(S(=O)(=O)NCC2CCC(C(=O)NCCCN3CCCC3=O)CC2)cc1 (stereo unspecified)	ELG1 repair inh inconclusive
COc1ccc(Cl)cc1C(=O)C1CCCN(Cc2cnc(N3CCOCC3)s2)C1 (stereo unspecified)	MCF10A rereplic inconclusive
CC(Oc1ccc(F)cc1)C(=O)Nc1cccc(-c2nn[nH]n2)c1 (stereo unspecified)	none (no result: p53 reactivation)
COc1ccc(C2=CC(c3cc(OC)c(OC)c(OC)c3)NC(=S)N2)cc1 (stereo unspecified)	SW480 rerep 18µM, MCF10A rereplic inconclusive
C/C(=N\NC(=O)c1c(C)nc2ccccn12)c1ccc(C(C)(C)C)cc1	SW480 rerep inconclusive, MCF10A rereplic 18µM
COc1ccccc1C(=O)N(Cc1ccc(Cl)cc1)C1CCS(=O)(=O)C1 (stereo unspecified)	none
O=C(Nc1nc(-c2ccccn2)cs1)c1ccc([N+](=O)[O-])o1	p53 reactivation inconclusive, SW480 rerep inconclusive, ELG1 repair inh inconclusive, MCF10A rereplic 2.3µM
O=c1cc(-c2ccc(O)c(O)c2)oc2ccc3ccccc3c12	ELG1 genotoxic 1.5µM, SW480 rerep inconclusive, ELG1 repair inh inconclusive, MCF10A rereplic inconclusive (no result: p53 reactivation)
C/C(=N\Nc1ccc(Cl)cc1)c1ccccn1	ELG1 genotoxic 20.6µM, ELG1 repair inh inconclusive
CC1CCCCN1C(=O)NC1CC(=O)N(c2ccc3c(c2)OCCO3)C1 (stereo unspecified)	none
COc1ccccc1CNCC(=O)Nc1cc(S(=O)(=O)N2CCCCCC2)ccc1Cl	SW480 rerep inconclusive, ELG1 repair inh 23.1µM
Cc1ccc2nc(CCc3nc4ccc(C)cc4o3)oc2c1	none
O=C(NCCN1C(=O)S/C(=C\c2ccc(Cl)cc2)C1=O)C1=COCCO1	none
COc1ccc(NC(=O)c2sc(SCc3ccccc3)nc2N)cc1	none (no result: A-T KAP1 phos)
COC1CCN(Cc2cn(Cc3ccccc3)nc2-c2cc3ccccc3o2)CC1	SW480 rerep inconclusive, ELG1 repair inh 20.6µM
COc1ccc(Nc2nc3nonc3nc2N2CCCCC2)cc1	ELG1 repair inh 20.6µM
COc1ccc(N2COC3c4cccc5cccc(c45)C32)cc1 (stereo unspecified)	p53 reactivation inconclusive, MCF10A rereplic 23µM (no result: A-T KAP1 phos)
CCc1c(C)sc(NC(=O)c2cccs2)c1C(=O)OC(C)C	MCF10A rereplic 10µM
COc1ccccc1OCCNC(=O)c1cccc(S(=O)(=O)N2CCN(Cc3ccccc3)CC2)c1	ELG1 repair inh 20.6µM
CN(CC(=O)Nc1ccc(Cl)c(C(F)(F)F)c1)C(=O)c1ccc2c(c1)NC(=O)CS2	ELG1 repair inh inconclusive
Cc1cccc(NC(=S)N(CCN(C)C)Cc2cc3cccc(C)c3[nH]c2=O)c1	SW480 rerep inconclusive, ELG1 repair inh 13µM
O=C(/C=C/c1ccccn1)c1cc(Cl)cc(Cl)c1O	SW480 rerep 16.4µM, MCF10A rereplic 20.6µM
COc1ccc(NC(=O)c2cc(S(=O)(=O)N3CCOCC3)ccc2C)cc1S(=O)(=O)N1CCOCC1	ELG1 repair inh inconclusive
Cc1nc2nc(CCNS(=O)(=O)c3ccc(Cl)cc3)cn2nc1C	none
CC(=Nc1cccc(O)c1)c1sc2ccccc2c1O	ELG1 genotoxic 1.64µM, p53 reactivation inconclusive, ELG1 repair inh inconclusive
COc1cc(/C=C(/C(=O)c2cccs2)c2nc3ccccc3[nH]2)ccc1O	SW480 rerep 7.31µM, ELG1 repair inh inconclusive, MCF10A rereplic 4.11µM, A-T KAP1 phos 25.1µM
CCn1c(N2CCN(C(=S)NC)CC2)nc2ccccc21	none
C=CCn1cnc2c(c1=O)c1nc3ccccc3nc1n2/N=C/c1ccccn1	ELG1 repair inh 12µM
Cc1cc(NC(=O)CSc2nc(-c3cccs3)cc(C(F)(F)F)n2)no1	none

Bioassay records deposited in PubChem by National Center for Advancing Translational Sciences (NCATS).
